An excerpt weighted towards active compounds, which were near 2.8% of everything screened.
Mito fusion act: qHTS Assay for Small Molecule Inhibitors of Mitochondrial Division or Activators of Mitochondrial Fusion | S. cerevisiae fusion-defective mutant growth rescue, CellTiterGlo 48 h | Potency, µM (highest dose often 46.1 µM), for inactives: at the top dose growth rescue (activation), most hits filed as activators | 0.23% of 320,000 active | AID 485298, 2010; further: % of control where 0% means no effect; nearly all actives have a fitted effect of over 45% in size
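Temperature-sensitive fusion-defective S. cerevisiae (e.g. fzo1-1, mgm1-5) were grown with compound in YPEG medium (3% ethanol, 3% glycerol) for 48 hours at 37C. Growth rescue was measured as viability by CellTiterGlo luminescence after 10 minutes at ambient.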
HEK293 tox: qHTS of GLP-1 Receptor Inverse Agonists: Cytotox Screen; HEK293 cAMP-luciferase reporter cells, luminescence, 24 h; Potency, µM (highest dose often 38.3 µM), for inactives: at the highest dose activity change, negative = inhibition, most hits filed as inhibitors; 0.13% of 410,000 active; AID 624418, 2012;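 further: loss of luciferase light is scored as toxicity; on the % scale 0 is the no-effect control and ±100 the full control effect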
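A 23 nL compound transfer followed 12 hours of cell culture at 37 deg C; exposure then lasted 24 hr. Luciferase assay detection reagent was dispensed and plates read for luminescence after a 12 min room-temperature wait.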
GLP1R ag: qHTS of GLP-1 Receptor Agonists; HEK293 GLP-1R CRE-luciferase, luminescence, 4-6 h; cells express a hypersensitive GLP-1R form; Glucagon-like peptide 1 receptor (Homo sapiens), P43220; 0.007% of 380,000 active; Potency, µM (titrated, usually from 45.6 µM), inactives show at the top dose activation, most hits filed as activators; AID 624172, 2012; further: % of control where 0% means no effect
Target sequence (P43220 whole entry, looked up): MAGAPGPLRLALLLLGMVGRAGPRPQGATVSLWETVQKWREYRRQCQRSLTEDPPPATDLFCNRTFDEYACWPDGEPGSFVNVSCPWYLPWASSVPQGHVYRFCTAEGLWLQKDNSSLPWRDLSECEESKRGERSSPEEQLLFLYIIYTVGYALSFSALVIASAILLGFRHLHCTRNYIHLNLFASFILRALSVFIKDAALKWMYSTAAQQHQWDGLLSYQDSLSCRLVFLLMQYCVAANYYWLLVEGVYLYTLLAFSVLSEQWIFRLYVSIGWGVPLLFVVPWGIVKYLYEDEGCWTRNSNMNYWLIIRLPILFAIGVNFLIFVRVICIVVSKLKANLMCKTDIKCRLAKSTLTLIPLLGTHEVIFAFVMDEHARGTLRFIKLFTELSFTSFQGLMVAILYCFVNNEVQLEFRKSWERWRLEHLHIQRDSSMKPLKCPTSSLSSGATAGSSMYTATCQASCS
BRCA1 expr up: qHTS Assay to Identify Small Molecule Activators of BRCA1 Expression; AID 624202, 2012; MCF7-BRCA1-FFLuc reporter, luminescence, 48 h; response scale: scaled: vehicle 0%, 10 µM genistein 100%; 1.1% of 380,000 active; Potency, µM (top dose mostly 46.1 µM), for the others: at the highest dose activation, hits mostly activators; further: nearly all actives have a fitted effect of over 80% in size
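Using MCF7 cells harboring a BRCA1 firefly luciferase reporter, plated 2 h before compound pinning, the screen measured luminescence after 48 h incubation. Responses were normalized to DMSO and 10 microM genistein, then fitted for concentration-effect.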
GLP-1R inv ag: qHTS of GLP-1 Receptor Inverse Agonists (Inhibition Mode); Glucagon-like peptide 1 receptor (Homo sapiens), P43220; HEK293 GLP-1R CRE-luciferase, luminescence, 24 h; GLP-1R form is constitutively active; Potency, µM (top dose mostly 38.3 µM), for inactives: at the top dose activity change, negative = inhibition, most hits filed as inhibitors; 1.6% of 410,000 active; AID 624417, 2012; further: on the % scale 0 is the no-effect control and ±100 the full control effect; nearly all actives have a fitted effect of over 55% in size
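Inverse agonists were sought by their lowering of basal cAMP reporter luciferase output in HEK293 cells stably carrying constitutively active human GLP-1R, after 24 h compound treatment.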
The depositor's hits bear a star; ? = inconclusive; · = not tested or not shown; [ ] = dose if it differs, or a comment. The call rests on the fitted dose curve; in most records, active means well fitted curve in the direction sought with a large enough effect; inconclusive means small, poorly fitted or top-dose-only effect, or another doubt; inactive means no such curve, though single readings can be large; an effect the other way counts as inactive or inconclusive. Potency means the concentration at half of the fitted maximal effect.

SMILES	Mito fusion act	HEK293 tox	GLP1R ag	BRCA1 expr up	GLP-1R inv ag
COc1cc(OC)cc(C(=O)NCCc2csc(-c3ccc(C(F)(F)F)cc3)n2)c1	·	1.7%	·	·	10µM*
CCOC(=O)C1CCCN(C(=O)c2cc(-c3ccc(F)cc3)nc3ccccc23)C1 (centres undefined)	6.9%	2.7%	22.5%	14.0%	7.94µM*
O=C(O)CN1C(=O)/C(=C2\C(=O)N(Cc3ccccc3Cl)c3ccccc32)SC1=S	-3.9%	-7.7%	6.2%	-38.6%	11.2%
CC(=O)Oc1ccc2c(=O)c(-c3ccccc3)coc2c1	2.3%	20.7%	1.0%	7.94µM*	24.5%
Oc1ccc(/C=C\c2cc(O)cc(O)c2)cc1	·	·	-2.0%[19.8 µM]	·	·
Cc1[nH]c(=O)[nH]c(=O)c1S(=O)(=O)Nc1ccc(F)c([N+](=O)[O-])c1	4.7%	-10.1%	0.2%	-23.5%	19.6%
CN(C1CC(C)(C)NC(C)(C)C1)S(=O)(=O)CC12CCC(CC1=O)C2(C)C (centres undefined)	0.7%	2.8%	0.4%	3.6%	4.7%
Cn1cccc1C(=O)C(=O)Nc1cccc(Cl)c1Cl	7.1%	11.8%	-10.9%	-37.7%	0.0%
CC(=O)c1ccc(NC(=O)COC(=O)c2ccccc2N=Nc2ccc(N(C)C)cc2)cc1	10.2%	10µM*	6.9%	-38.6%	43.1%
O=S(=O)(Cc1ccco1)Cc1nc(-c2ccc(Cl)cc2)cs1	-7.6%	13.0%	15.0%	14.8%	?
COc1ccc(CNC(=O)Cn2nc(Cc3cccnc3)c3ccccc3c2=O)cc1	0.3%	-4.7%	3.8%	2.5%	-3.8%
COc1ccc([N+](=O)[O-])cc1NC(=O)C(C)c1ccccc1 (centres undefined)	11.3%	-4.9%	1.8%	-19.1%	10.1%
O=C(C[C@@H]1C/C=C\C[C@H](NC(=O)OCC2c3ccccc3-c3ccccc32)C(=O)OC[C@@H]2CCCN2C1=O)NCCO	·	-5.9%	9.9%	0.0%	-3.2%
CCN1CCN(CCCNC(=O)c2ccc3c(c2)NC(=O)/C(=C\c2cccc(C)c2)S3)CC1	-5.6%	?	-0.3%	-42.0%	7.08µM*
CCOC(=O)c1c(C)[nH]c(C=O)c1Cc1cccc(Cl)c1	12.6µM*	13.5%	1.3%	-53.5%	?
O=C(c1cc(-c2ccc(Br)cc2)nc2ccccc12)N1CCN(c2ccccc2O)CC1	?	?	6.6%	-38.8%	2.51µM*
Cc1ccc(-n2c3nc(=O)[nH]c(=O)c-3cc3cc([N+](=O)[O-])ccc32)cc1C	-1.2%	?	7.9%	-54.8%	10µM*
COc1ccc(C2c3[nH]c4ccc(OC)cc4c3CCN2C(=O)Nc2ccccc2)cc1 (centres undefined)	·	-15.5%	·	·	5.62µM*
Cc1cccnc1NC(=O)Nc1ccc(Cl)cc1	0.1%	0.1%	0.7%	48.4%	-1.0%
COc1ccc2cc(C#N)c(SCC(=O)N3CCCC3)nc2c1	-0.6%	-10.0%	2.1%	11.2µM*	35.1%
O=C(NC(NC(=S)Nc1c(Cl)cccc1Cl)C(Cl)(Cl)Cl)c1cccc([N+](=O)[O-])c1 (centres undefined)	4.4%	12.6µM*	-25.3%	-93.9%	5.01µM*
C=C(C)Cn1c2ccc(NC(=O)NCC)cc2c(=O)n1C	·	0.8%	6.5%	8.4%	24.4%
CCN(CC(=O)NC(=O)NCc1ccco1)Cc1nc2ccccc2c(=O)[nH]1	0.5%	11.2µM*	0.1%	-17.9%	-12.3%
Cc1cc(O)c(/C=N/Nc2ccc(Cl)cc2)c(=O)o1	3.3%	-19.3%	1.9%	-30.1%	?
Cc1cc([N+](=O)[O-])ccc1NC(=O)C(C)N1CCN(c2ccccn2)CC1 (centres undefined)	3.7%	9.8%	4.7%	-11.9%	17.7%
O=C(Nc1ccccc1)N1CCC(c2ccccc2)C1 (centres undefined)	0.2%	7.5%	7.7%	3.16µM*	-6.3%
CC(C)CCNC(=O)c1cc([N+](=O)[O-])ccc1N1CCOCC1	1.2%	-19.4%	-0.2%	9.1%	5.5%
Cc1c(N=C2SCC(=O)N2/N=C\c2ccc(Br)cc2)c(=O)n(-c2ccccc2)n1C	1.4%	13.8%	-0.2%	-7.9%	8.91µM*
CCN(CC)c1ccc2ccc(=O)oc2c1	9.1%	275.3%	17.2%	14.4%	29.8%

Screening results from PubChem BioAssay.
